Data on 16 compounds can be found in PubChem BioAssay (Tox21).

Where a structure was tested more than once in an assay, its records may differ in their call. Active and inactive are the calls of the source. Unless noted, calls come from the whole dose curve; as a rule, active = well fitted curve in the direction sought with a large enough effect in the repeat runs; inconclusive = weak or mixed curves; inactive = no such curve, though single readings can be large; an effect the other way counts as inactive or inconclusive. Positions of bridges follow the written chain, without caps; N, C: chain ends. Non-standard residues stand in square brackets, D forms with d. Residues, ends and D or L forms follow the SMILES beside them. *: point of attachment. X1 = CC[C@@H](C)[C@@H](N)C1=N[C@H](C(=O)*)CS1; d(aIle) = CC[C@H](C)[C@@H](N)C(=O)O; dOrn = NCCC[C@@H](N)C(=O)O

Assay [1] can be described thus: qHTS assay to identify small molecule antagonists of the thyroid receptor (TR) signaling pathway - cell viability counter screen (AID 743064). Note: nearly all actives have a fitted effect of over 50% in size. Note: potency is the fitted concentration of half-maximal effect. The method, boiled down: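 GH3.TRE-Luc rat pituitary cells carrying a TRE-luciferase reporter were treated with compound plus 1 nM T3 (final) for 23.5 h at 37 °C. Viability was then read in the same wells by CellTiter-Fluor fluorescence after a further 30 min.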

Assay [2] in a line: qHTS assay to identify small molecule antagonists of the thyroid receptor (TR) signaling pathway (AID 743065). Note: nearly all actives have a fitted effect of over 55% in size. Note: potency is the fitted concentration of half-maximal effect. The method in brief:
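GH3.TRE-Luc rat pituitary cells (two TREs driving luciferase) were dosed with compound, then stimulated with 1 nM T3 (final) for 23.5 h at 37 C. ONE-Glo luminescence was the read-out, with CellTiter-Fluor fluorescence as the cytotoxicity counter-screen.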
(In general: Quantitative high-throughput screening tests each substance at several concentrations.)

Assay [3] relates to thyroid hormone receptor (rat, GH3 cells). Description: qHTS assay to identify small molecule agonists of the thyroid receptor (TR) signaling pathway (AID 743066; calls by dose curve).
Assay [4] concerns the target Estrogen receptor (Homo sapiens) (UniProt P03372). Kind of assay: qHTS assay to identify small molecule antagonists of the estrogen receptor alpha (ER-alpha) signaling pathway (AID 743069; active = well fitted curve in the direction sought with a large enough effect in the signal ratio in the repeat runs, not every such curve was filed as active; inconclusive = weak or mixed curves, or effect the other way; inactive = no such curve, though single readings can be large or run the other way; the % refers to the signal ratio; note: potency is the fitted concentration of half-maximal effect). The method, boiled down: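 Reporter cells (ER-alpha-bla, HEK293 background) are conditioned overnight in stripped-serum medium (2% charcoal-stripped FBS). Compound and 17beta-estradiol exposure runs 18 hr at 37C, 5% CO2.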

Assay [5] is described as follows: qHTS assay to identify small molecule antagonists of the estrogen receptor alpha (ER-alpha) signaling pathway - cell viability counter screen (AID 743074; calls by dose curve;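 note: HEK293 cells carrying ER-alpha-UAS-bla reporter stimulated with 17beta-estradiol; nearly all actives have a fitted effect of over 45% in size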).
The target in assay [6] is Estrogen receptor (Homo sapiens) (UniProt P03372). Description: qHTS assay to identify small molecule agonists of the estrogen receptor alpha (ER-alpha) signaling pathway (AID 743075; calls by dose curve;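 note: HEK293 GripTite cells with ER-alpha and UAS-driven beta-lactamase reporter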; note: potency is the fitted concentration of half-maximal effect).
Assay [7] has the same target. Description: qHTS assay to identify small molecule agonists of the estrogen receptor alpha (ER-alpha) signaling pathway using the BG1 cell line (AID 743079). Note: nearly all actives have a fitted effect of over 20% in size. Note: potency is the fitted concentration of half-maximal effect.
Assay [8] can be described thus: qHTS assay to identify small molecule antagonists of the estrogen receptor alpha (ER-alpha) signaling pathway using the BG1 cell line (AID 743080; calls by dose curve;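 note: BG1 cells stimulated with 17beta-estradiol alongside compound; nearly all actives have a fitted effect of over 25% in size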; note: potency is the fitted concentration of half-maximal effect). The method in brief: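 BG1Luc4E2, endogenous ER-alpha, 4xERE-luc; 5 d charcoal-stripped FBS, phenol red free; 24 h plating; cpd + 17beta-estradiol 21.5 h, 37 C/5% CO2; CellTiter-Fluor viability 30 min, then ONE-Glo luciferase 30 min RT.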

The nature of assay [9]: qHTS assay to identify small molecule antagonists of the estrogen receptor alpha (ER-alpha) signaling pathway using the BG1 cell line - cell viability counter screen (AID 743081).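 Note: compound given together with 17beta-estradiol as the ER stimulus; series mostly up to about 70 µM; nearly all actives have a fitted effect of over 45% in size.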
The target in a further assay is Aromatase (Homo sapiens) (UniProt P11511). Kind of assay: qHTS assay to identify aromatase inhibitors (AID 743083). Note: nearly all actives have a fitted effect of over 55% in size. Note: potency is the fitted concentration of half-maximal effect.
A short description of assay [10]: qHTS assay to identify aromatase inhibitors - cell viability counter screen (AID 743084).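 Note: cells stimulated with testosterone during compound exposure; nearly all actives have a fitted effect of over 55% in size.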
Assay [11] in a line: qHTS assay to identify small molecule that activate the aryl hydrocarbon receptor (AhR) signaling pathway - cell viability counter screen (AID 743086).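 Note: HepG2 liver cells carrying the AhR DRE luciferase reporter; series mostly up to about 70 µM; nearly all actives have a fitted effect of over 45% in size.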 The method in brief: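 HepG2-AhR-luc (HG2L7.5c1) cells, 4000/well, treated 24 h at 37 C with compound; viability measured as CellTiter-Fluor fluorescence after 30 min in the same wells as the luciferase read.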
The target in assay [12] is Peroxisome proliferator-activated receptor gamma (Homo sapiens) (UniProt P37231). Description: qHTS assay to identify small molecule agonists of the peroxisome proliferator-activated receptor gamma (PPARg) signaling pathway (AID 743094; active = well fitted activation curve with a large enough effect in the signal ratio in the repeat runs, not every such curve was filed as active; inconclusive = weak or mixed curves, or effect the other way; inactive = no such curve, though single readings can be large or run the other way; the % refers to the signal ratio). The method in brief: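 Quantitative HTS agonist mode: stable HEK293H line with UAS-beta-lactamase reporter under PPARg control, 17 h compound exposure at 37C, fluorescence after 1 h FRET substrate loading at room temperature.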

Assay [13] deals with Aryl hydrocarbon receptor (Homo sapiens) (UniProt P35869). Kind of assay: qHTS assay to identify small molecule that activate the aryl hydrocarbon receptor (AhR) signaling pathway (AID 743085).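 For activation: HG2L7.5c1 human HepG2 liver cells with stably integrated DRE-driven firefly reporter; series mostly up to about 70 µM.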 Note: nearly all actives have a fitted effect of over 15% in size. Note: potency is the fitted concentration of half-maximal effect. The method in brief:
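HepG2 cells (HG2L7.5c1) stably carrying a firefly luciferase reporter driven by 20 dioxin responsive elements were exposed to compound for 24 h at 37C after a 5 h settling period; luminescence rise (ONE-Glo) indicated activation.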

Assay [14] can be described thus: qHTS assay for small molecule agonists of the antioxidant response element (ARE) signaling pathway - cell viability counter screen (AID 743203; calls by dose curve; note: nearly all actives have a fitted effect of over 55% in size; note: potency is the fitted concentration of half-maximal effect). The method, boiled down:
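Seeded at 2,000 cells/well, ARE-bla HepG2 cells were incubated 5 hrs before compound addition. After 16 hrs of treatment at 37C with 5% CO2, CellTiter-Glo reagent was added and luminescence read 30 min later.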

The nature of assay [15]: qHTS assay for small molecule activators of the heat shock response signaling pathway - cell viability counter screen (AID 743209). Note: nearly all actives have a fitted effect of over 50% in size. The method in brief: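 First, HSE-bla HeLa cells were seeded at 1500 cells/well and kept overnight at 37 C. Next, compounds were pinned in and incubated 5 h. After the FRET substrate step, CellTiter-Glo was added and luminescence read 30 min later.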

Assay [16] in a line: qHTS assay to identify small molecule antagonists of the peroxisome proliferator-activated receptor gamma (PPARg) signaling pathway - cell viability counter screen (AID 743194). Note: nearly all actives have a fitted effect of over 55% in size. The method in brief:
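Cytotoxicity counter screen in PPARg-bla HEK293H cells, same wells as reporter assay. Compounds plus 50 nM rosiglitazone (final) for 17 h at 37 C, then viability read by CellTiter-Glo luminescence.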

Assay [17] can be described thus: qHTS assay for small molecule agonists of the antioxidant response element (ARE) signaling pathway (AID 743202; active = well fitted activation curve with a large enough effect in the signal ratio in the repeat runs, not every such curve was filed as active; inconclusive = weak or mixed curves, or effect the other way; inactive = no such curve, though single readings can be large or run the other way; the % refers to the signal ratio; note: potency is the fitted concentration of half-maximal effect). The method, boiled down:
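Agonist mode reporter screen: HepG2 cells with ARE-controlled beta-lactamase are incubated with test compounds for 16 h at 37 C, and beta-lactamase activity is measured as fluorescence of cleaved B/G FRET substrate.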

Aryl hydrocarbon receptor (Homo sapiens), sequence (P35869 whole entry, looked up): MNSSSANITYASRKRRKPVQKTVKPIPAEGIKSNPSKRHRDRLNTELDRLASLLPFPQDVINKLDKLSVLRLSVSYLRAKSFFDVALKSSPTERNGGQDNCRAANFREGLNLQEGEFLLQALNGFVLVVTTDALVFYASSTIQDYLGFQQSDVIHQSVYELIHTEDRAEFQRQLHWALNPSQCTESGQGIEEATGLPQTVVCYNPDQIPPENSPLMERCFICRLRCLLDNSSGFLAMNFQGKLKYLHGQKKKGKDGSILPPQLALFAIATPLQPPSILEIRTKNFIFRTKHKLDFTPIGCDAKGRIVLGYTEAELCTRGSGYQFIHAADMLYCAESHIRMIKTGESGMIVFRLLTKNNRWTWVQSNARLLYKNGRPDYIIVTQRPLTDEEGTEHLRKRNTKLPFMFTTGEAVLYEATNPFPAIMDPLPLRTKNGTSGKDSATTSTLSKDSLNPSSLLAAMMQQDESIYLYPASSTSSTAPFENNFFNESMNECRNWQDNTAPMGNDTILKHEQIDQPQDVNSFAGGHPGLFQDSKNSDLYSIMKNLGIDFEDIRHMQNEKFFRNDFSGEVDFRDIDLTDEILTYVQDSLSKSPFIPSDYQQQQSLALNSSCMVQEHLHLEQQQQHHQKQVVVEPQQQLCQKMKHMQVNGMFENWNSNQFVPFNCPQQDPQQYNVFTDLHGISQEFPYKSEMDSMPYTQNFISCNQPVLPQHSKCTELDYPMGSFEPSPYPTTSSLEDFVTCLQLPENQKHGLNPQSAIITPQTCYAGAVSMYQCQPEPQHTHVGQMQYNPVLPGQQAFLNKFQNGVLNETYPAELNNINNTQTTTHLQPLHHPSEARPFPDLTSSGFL
Estrogen receptor (Homo sapiens), sequence (P03372 whole entry, looked up): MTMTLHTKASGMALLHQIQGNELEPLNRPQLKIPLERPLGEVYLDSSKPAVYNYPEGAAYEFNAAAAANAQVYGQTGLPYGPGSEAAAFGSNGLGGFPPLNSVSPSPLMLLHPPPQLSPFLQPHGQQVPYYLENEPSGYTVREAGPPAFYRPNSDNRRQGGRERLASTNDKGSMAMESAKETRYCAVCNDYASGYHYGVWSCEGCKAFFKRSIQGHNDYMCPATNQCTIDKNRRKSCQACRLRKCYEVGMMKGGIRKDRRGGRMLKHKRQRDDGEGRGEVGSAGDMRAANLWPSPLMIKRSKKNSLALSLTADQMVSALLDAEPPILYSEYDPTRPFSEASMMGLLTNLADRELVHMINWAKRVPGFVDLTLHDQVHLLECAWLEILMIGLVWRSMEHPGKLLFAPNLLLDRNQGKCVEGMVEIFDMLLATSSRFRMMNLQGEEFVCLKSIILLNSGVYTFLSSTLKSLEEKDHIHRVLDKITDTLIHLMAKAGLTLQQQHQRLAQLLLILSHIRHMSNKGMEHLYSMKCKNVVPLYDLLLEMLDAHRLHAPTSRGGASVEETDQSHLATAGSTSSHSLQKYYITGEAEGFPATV
Aromatase (Homo sapiens), sequence (P11511 whole entry, looked up): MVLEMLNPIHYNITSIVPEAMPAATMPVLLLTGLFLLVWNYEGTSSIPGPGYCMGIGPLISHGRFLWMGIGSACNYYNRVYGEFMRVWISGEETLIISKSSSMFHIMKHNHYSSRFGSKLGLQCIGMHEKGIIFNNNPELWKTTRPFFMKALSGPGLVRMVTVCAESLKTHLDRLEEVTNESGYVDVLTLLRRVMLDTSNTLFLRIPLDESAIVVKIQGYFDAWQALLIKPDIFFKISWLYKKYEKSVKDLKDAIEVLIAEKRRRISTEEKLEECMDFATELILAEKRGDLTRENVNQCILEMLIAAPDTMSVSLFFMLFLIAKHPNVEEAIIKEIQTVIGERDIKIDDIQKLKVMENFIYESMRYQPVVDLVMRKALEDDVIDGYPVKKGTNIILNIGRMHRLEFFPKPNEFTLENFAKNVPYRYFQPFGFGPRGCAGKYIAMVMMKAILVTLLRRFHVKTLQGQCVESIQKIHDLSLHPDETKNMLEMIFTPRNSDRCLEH
Peroxisome proliferator-activated receptor gamma (Homo sapiens), sequence (P37231 whole entry, looked up): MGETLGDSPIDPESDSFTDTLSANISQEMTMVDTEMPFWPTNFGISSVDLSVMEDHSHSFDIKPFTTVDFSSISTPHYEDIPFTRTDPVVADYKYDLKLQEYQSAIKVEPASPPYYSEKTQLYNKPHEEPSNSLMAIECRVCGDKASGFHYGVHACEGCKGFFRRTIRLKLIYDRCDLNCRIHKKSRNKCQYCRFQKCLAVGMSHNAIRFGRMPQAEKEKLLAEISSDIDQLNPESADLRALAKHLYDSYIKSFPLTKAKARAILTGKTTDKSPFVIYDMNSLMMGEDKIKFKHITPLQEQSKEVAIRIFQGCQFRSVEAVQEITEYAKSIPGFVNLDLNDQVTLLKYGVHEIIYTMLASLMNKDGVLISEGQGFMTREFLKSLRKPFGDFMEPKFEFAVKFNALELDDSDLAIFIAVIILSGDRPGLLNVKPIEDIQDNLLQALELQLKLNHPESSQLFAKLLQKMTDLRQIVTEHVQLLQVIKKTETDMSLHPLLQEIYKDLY

Take `CC[C@@H](C)[C@@H](N)C1=N[C@H](C(=O)N[C@@H](CC(C)C)C(=O)N[C@@H](CCC(=O)O)C(=O)N[C@@H](C(=O)N[C@@H]2CCCCNC(=O)[C@@H](CC(N)=O)NC(=O)[C@@H](CC(=O)O)NC(=O)[C@@H](Cc3cnc[nH]3)NC(=O)[C@@H](Cc3ccccc3)NC(=O)[C@@H]([C@H](C)CC)NC(=O)[C@@H](CCCN)NC2=O)[C@@H](C)CC)CS1` (X1-LE[d(aIle)][dK][dOrn][dI][dF][dH][dD][dN]; lactam 4-C): the Potency result in assay [1], in assay [2], in assay [3], in assay [4], in assay [5] and in assay [6] was “inactive” in each case. Further, the Potency result (in [8]; in [9]; with Aromatase (Homo sapiens); in assay [10]; in assay [11]; in [12]) was “inactive” each time. Further, the Potency in [7] is 4.03 µM (active) and inactive.

Consider `CCCCCCCC/C=C\CCCCCCCC(=O)N(CCO)CCO`, for which the Potency in assay [1] was 54.3 µM (active); in assay [2] it was 68.3 µM (active); in assay [4] it was 21.8 µM [inconclusive] (active); in assay [8], 54.3 µM (active). For the same compound, the Potency entry (in assay [3]; in assay [5]; in assay [6]; with Aromatase (Homo sapiens); in assay [10]; in assay [11]) was “inactive” throughout.

With `CC(C)NCC1CCc2cc(CO)c([N+](=O)[O-])cc2N1` (stereo unspecified), the Potency result in assay [1], in [2], in [3], in assay [4], in assay [5] and in assay [6] was “inactive” throughout. Moreover, the Potency entry (in [7]; in [8]; with Aromatase (Homo sapiens); in [10]; in assay [13]; in assay [11]) was “inactive” throughout. For the same compound, in assay [12], the Potency result was “inactive”.

Regarding `CC(Cc1ccc(O)c(O)c1)C(C)Cc1ccc(O)c(O)c1` (stereo unspecified), the Potency in assay [1] was 13.7 µM (active); in [2], 7.7 µM (active); in [4], 54.9 µM [inconclusive] (active); in [6], 0.0174 µM [inconclusive] (active); in [14] it was 61.1 µM (active). For the same compound, the Potency entry (in assay [3]; in assay [8]; in assay [9]; in the assay with Aromatase (Homo sapiens); in [13]; in assay [15]) was “inactive” each time.

Turning to `CCCCCCOC(=O)c1cccnc1`, the Potency entry in assay [1], in assay [2], in [3], in assay [4], in [6] and in assay [7] was “inactive” each time. Also, the Potency result (in assay [8]; in [9]; with Aromatase (Homo sapiens); in assay [10]; in assay [11]; in assay [12]) was “inactive” each time.

As for `O=C1c2ccccc2C(=O)C1c1ccc(F)cc1`, the Potency result in assay [1], in assay [2], in assay [3], in [4], in assay [6] and in assay [7] was “inactive” each time. The Potency result (in assay [8]; in assay [9]; with Aromatase (Homo sapiens); in assay [10]; in [11]; in [12]) was “inactive” each time.

As to `O=C1CCC(c2ccc(-n3ccnc3)cc2)=NN1`, the Potency entry in [1], in [2], in assay [3], in [4], in assay [6] and in assay [7] was “inactive” throughout. For the same compound, the Potency result in assay [8], in [9], in assay [10], in assay [11] and in assay [12] was “inactive” throughout. Moreover, the Potency in the assay with Aromatase (Homo sapiens) is 6.68 µM (active); in assay [13], 5.96 µM (active).

In the case of `NC(=O)[C@H]1O[C@@H](O)[C@H](O)[C@@H](O)[C@@H]1O`, the Potency result (in assay [1]; in [2]; in [3]; in [5]; in [9]; with Aromatase (Homo sapiens)) was “inactive” each time. Also, the Potency result in assay [10], in assay [13], in assay [11] and in assay [12] was “inactive” throughout.

In the case of `c1ccc2cc3c4ccccc4c4ccccc4c3cc2c1`, the Potency entry in assay [1], in [2], in assay [3], in assay [5], in assay [9] and in assay [10] was “inactive” throughout. In addition, the Potency entry in assay [11], in assay [16] and in [14] was “inactive” throughout. In addition, the Potency is 0.0973 µM (active) in [13] and 1.94 µM (active) in assay [17].

Regarding `Cc1cc(C(=O)NCCc2ccc(S(=O)(=O)NC(=O)NN3CCCCCC3)cc2)no1`, the Potency result (in [1]; in [2]; in assay [3]; in assay [5]; in assay [9]; with Aromatase (Homo sapiens)) was “inactive” each time. The Potency entry in assay [10], in assay [11] and in assay [12] was “inactive” throughout.

On to `CNCC(=O)N[C@@H](CCCN=C(N)N)C(=O)N[C@H](C(=O)N[C@@H](Cc1ccc(O)cc1)C(=O)N[C@H](C(=O)N[C@@H](Cc1cnc[nH]1)C(=O)N1CCC[C@H]1C(=O)N[C@@H](C)C(=O)O)C(C)C)C(C)C`, for which the Potency result (in assay [1]; in assay [2]; in assay [3]; in assay [5]; in [9]; in the assay with Aromatase (Homo sapiens)) was “inactive” throughout. Moreover, the Potency result in [10], in [13] and in [12] was “inactive” each time.

As to `NCC[C@H](O)C(=O)N[C@@H]1C[C@H](N)[C@@H](O[C@H]2O[C@H](CN)CC[C@H]2N)[C@H](O)[C@H]1O[C@H]1O[C@H](CO)[C@@H](O)[C@H](N)[C@H]1O`, the Potency entry (in assay [1]; in assay [2]; in assay [3]; in assay [5]; in assay [9]; with Aromatase (Homo sapiens)) was “inactive” throughout. For the same compound, the Potency entry in [10], in assay [13], in assay [11] and in assay [12] was “inactive” in each case.

Consider `C=N[C@@H](C(=O)N[C@@H]1C(=O)N2[C@@H]1SC(C)(C)[C@@H]2C(=O)O)c1ccccc1`, for which the Potency entry (in assay [1]; in [2]; in assay [3]; in assay [5]; in assay [9]; with Aromatase (Homo sapiens)) was “inactive” in each case. Further, the Potency result in assay [10] and in assay [11] was “inactive” in each case.

Consider `CC(=O)OCC1=C(C(=O)O)N2C(=O)[C@@H](NC(=O)Cc3ccccc3)[C@H]2SC1`, for which the Potency result (in [1]; in assay [2]; in [3]; in assay [5]; in assay [9]; with Aromatase (Homo sapiens)) was “inactive” each time. Also, the Potency entry in [10], in [13], in assay [11] and in assay [12] was “inactive” in each case.

With `NC(=O)CC[C@@H]1NC(=O)[C@H](Cc2ccccc2)NC(=O)[C@H](Cc2ccc(O)cc2)NC(=O)[C@@H](N)CSSC[C@@H](C(=O)N2CCC[C@H]2C(=O)N[C@@H](CCCN=C(N)N)C(=O)NCC(N)=O)NC(=O)[C@H](CC(N)=O)NC1=O`, the Potency result in assay [1], in assay [2], in assay [3], in assay [5], in assay [8] and in [9] was “inactive” in each case. In addition, the Potency result (with Aromatase (Homo sapiens); in [10]; in assay [13]; in assay [11]; in assay [12]) was “inactive” throughout.

Regarding `N[C@@H](Cc1cnc[nH]1)C(=O)O`, the Potency entry (in assay [1]; in assay [2]; in assay [3]; in assay [5]; in [9]; with Aromatase (Homo sapiens)) was “inactive” throughout. Moreover, the Potency result in [10], in assay [11] and in assay [12] was “inactive” each time.
